In article PMC11006913:
Residue numbers refer to the chain shown, from its start.

Columns and labels:
Assay in all cases: PBM; 200 nM protein, PBS
Conditions in all cases: dsDNA, one strand shown
ALX4 [1] = target: ALX4 (Homo sapiens, UniProt Q9H161 200-286)
ALX4 [2] = target: ALX4 (Homo sapiens, UniProt Q9H161 200-286, Q225E)
ALX1 [3] = target: ALX1 (Homo sapiens, UniProt Q15699 118-204, L144V)
ALX1 [4] = target: ALX1 (Homo sapiens, UniProt Q15699 118-204, L144R)
ALX1 [5] = target: ALX1 (Homo sapiens, UniProt Q15699 118-204)
ALX1 (Homo sapiens, UniProt Q15699 118-204), sequence (Q15699 118-204): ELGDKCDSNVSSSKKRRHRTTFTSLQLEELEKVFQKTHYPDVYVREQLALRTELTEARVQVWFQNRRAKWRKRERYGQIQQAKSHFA

PROP1 [6] = target: PROP1 (Homo sapiens, UniProt O75360 56-141)
PROP1 (Homo sapiens, UniProt O75360 56-141), sequence (O75360 56-141): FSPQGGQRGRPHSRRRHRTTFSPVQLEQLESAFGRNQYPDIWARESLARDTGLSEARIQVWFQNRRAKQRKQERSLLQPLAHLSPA

PROP1 [7] = target: PROP1 (Homo sapiens, UniProt O75360 56-141, R99H)
PROP1 (Homo sapiens, UniProt O75360 56-141, R99H), sequence (O75360 56-141 R99H): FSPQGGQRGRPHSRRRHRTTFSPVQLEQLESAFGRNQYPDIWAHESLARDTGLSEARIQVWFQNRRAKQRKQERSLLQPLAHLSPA

PROP1 [8] = target: PROP1 (Homo sapiens, UniProt O75360 56-141, F88S)
PROP1 (Homo sapiens, UniProt O75360 56-141, F88S), sequence (O75360 56-141 F88S): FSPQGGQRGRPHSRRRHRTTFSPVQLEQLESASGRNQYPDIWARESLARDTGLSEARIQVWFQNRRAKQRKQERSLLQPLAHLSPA

PAX4 [9] = target: T1, PAX4 (Homo sapiens, UniProt O43316 9-242, R200K)
T1 sequence: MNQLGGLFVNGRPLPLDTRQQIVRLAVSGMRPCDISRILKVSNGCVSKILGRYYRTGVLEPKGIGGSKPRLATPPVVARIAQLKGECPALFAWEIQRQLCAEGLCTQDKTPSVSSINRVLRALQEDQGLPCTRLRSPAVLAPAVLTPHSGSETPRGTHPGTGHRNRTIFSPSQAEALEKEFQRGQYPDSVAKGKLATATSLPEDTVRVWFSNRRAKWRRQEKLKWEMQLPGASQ

PAX4 [10] = target: T2, PAX4 (Homo sapiens, UniProt O43316 9-242)
T2 sequence: T1 sequence with K192R

HOXA2 [11] = target: HOXA2 (Homo sapiens, UniProt O43364 129-215, R185T)
HOXA2 (Homo sapiens, UniProt O43364 129-215, R185T), sequence (O43364 129-215 R185T): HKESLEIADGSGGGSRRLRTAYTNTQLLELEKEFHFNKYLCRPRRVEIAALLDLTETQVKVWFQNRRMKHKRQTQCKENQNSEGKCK

HOXA2 [12] = target: HOXA2 (Homo sapiens, UniProt O43364 129-215, R185K)
HOXA2 (Homo sapiens, UniProt O43364 129-215, R185K), sequence (O43364 129-215 R185K): as the sequence (O43364 129-215 R185T) above, with T57K counted along it

HOXA2 [13] = target: HOXA2 (Homo sapiens, UniProt O43364 129-215, Y150S)
HOXA2 (Homo sapiens, UniProt O43364 129-215, Y150S), sequence (O43364 129-215 Y150S): as the sequence (O43364 129-215 R185T) above, with Y22S, T57R counted along it

HOXA2 [14] = target: HOXA2 (Homo sapiens, UniProt O43364 129-215)
HOXA2 (Homo sapiens, UniProt O43364 129-215), sequence (O43364 129-215): as the sequence (O43364 129-215 R185T) above, with T57R counted along it

PAX4 [15] = target: T3, PAX4 (Homo sapiens, UniProt O43316 9-242, R200Q)
T3 sequence: T1 sequence with K192Q

PAX4 [16] = target: T4, PAX4 (Homo sapiens, UniProt O43316 9-242, R227W)
T4 sequence: T1 sequence with K192R, R219W

ALX4 (Homo sapiens, UniProt Q9H161 200-286), sequence (Q9H161 200-286): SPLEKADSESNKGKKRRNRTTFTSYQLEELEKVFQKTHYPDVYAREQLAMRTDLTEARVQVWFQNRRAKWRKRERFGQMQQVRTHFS
ALX4 (Homo sapiens, UniProt Q9H161 200-286, Q225E), sequence (Q9H161 200-286 Q225E): as the sequence (Q9H161 200-286) above, with Q26E counted along it
ALX1 (Homo sapiens, UniProt Q15699 118-204, L144R), sequence (Q15699 118-204 L144R): as the sequence (Q15699 118-204) above, with L27R counted along it
ALX1 (Homo sapiens, UniProt Q15699 118-204, L144V), sequence (Q15699 118-204 L144V): as the sequence (Q15699 118-204) above, with L27V counted along it

AATGGATA
binding signal (ALX4 [1]): 10.2 upbm affinity estimate (log intensity, higher = more binding, comparable within an allelic series) | binding signal (ALX4 [2]): 9.39 upbm affinity estimate (log intensity, higher = more binding, comparable within an allelic series)

CGTAATCA
binding signal (ALX4 [1]): 11.9 upbm affinity estimate (log intensity, higher = more binding, comparable within an allelic series) | binding signal (ALX4 [2]): 10.6 upbm affinity estimate (log intensity, higher = more binding, comparable within an allelic series)

CTCCCTTC
binding signal (ALX4 [1]): 7.88 upbm affinity estimate (log intensity, higher = more binding, comparable within an allelic series) | binding signal (ALX4 [2]): 8.19 upbm affinity estimate (log intensity, higher = more binding, comparable within an allelic series)

GGTTATCA
binding signal (ALX4 [1]): 9.51 upbm affinity estimate (log intensity, higher = more binding, comparable within an allelic series) | binding signal (ALX4 [2]): 9.1 upbm affinity estimate (log intensity, higher = more binding, comparable within an allelic series)

AGAGCCTC
binding signal (ALX4 [1]): 7.96 upbm affinity estimate (log intensity, higher = more binding, comparable within an allelic series) | binding signal (ALX4 [2]): 7.95 upbm affinity estimate (log intensity, higher = more binding, comparable within an allelic series)

CCCTTCCA
binding signal (ALX4 [1]): 8.25 upbm affinity estimate (log intensity, higher = more binding, comparable within an allelic series) | binding signal (ALX4 [2]): 8.35 upbm affinity estimate (log intensity, higher = more binding, comparable within an allelic series)

ATAACCAA
binding signal (ALX4 [1]): 10.1 upbm affinity estimate (log intensity, higher = more binding, comparable within an allelic series) | binding signal (ALX4 [2]): 9.6 upbm affinity estimate (log intensity, higher = more binding, comparable within an allelic series)

TCAATGAA
binding signal (ALX4 [1]): 10.1 upbm affinity estimate (log intensity, higher = more binding, comparable within an allelic series) | binding signal (ALX4 [2]): 9.63 upbm affinity estimate (log intensity, higher = more binding, comparable within an allelic series)

CGACATCC
binding signal (ALX4 [1]): 7.95 upbm affinity estimate (log intensity, higher = more binding, comparable within an allelic series) | binding signal (ALX4 [2]): 8.23 upbm affinity estimate (log intensity, higher = more binding, comparable within an allelic series)

CCGTAGCC
binding signal (ALX4 [1]): 8.11 upbm affinity estimate (log intensity, higher = more binding, comparable within an allelic series) | binding signal (ALX4 [2]): 8.21 upbm affinity estimate (log intensity, higher = more binding, comparable within an allelic series)

CCCTCACG
binding signal (ALX4 [1]): 8.1 upbm affinity estimate (log intensity, higher = more binding, comparable within an allelic series) | binding signal (ALX4 [2]): 8.28 upbm affinity estimate (log intensity, higher = more binding, comparable within an allelic series)

GGCATGCC
binding signal (ALX4 [1]): 8.37 upbm affinity estimate (log intensity, higher = more binding, comparable within an allelic series) | binding signal (ALX4 [2]): 8.31 upbm affinity estimate (log intensity, higher = more binding, comparable within an allelic series)

ATAACCTC
binding signal (ALX4 [1]): 9.88 upbm affinity estimate (log intensity, higher = more binding, comparable within an allelic series) | binding signal (ALX4 [2]): 9.24 upbm affinity estimate (log intensity, higher = more binding, comparable within an allelic series)

AGCAGCTC
binding signal (ALX4 [1]): 8.01 upbm affinity estimate (log intensity, higher = more binding, comparable within an allelic series) | binding signal (ALX4 [2]): 8.09 upbm affinity estimate (log intensity, higher = more binding, comparable within an allelic series)

AATTTTCA
binding signal (ALX4 [1]): 11.5 upbm affinity estimate (log intensity, higher = more binding, comparable within an allelic series) | binding signal (ALX4 [2]): 10.4 upbm affinity estimate (log intensity, higher = more binding, comparable within an allelic series) | binding signal (ALX1 [3]): 9.64 upbm affinity estimate (log intensity, higher = more binding, comparable within an allelic series) | binding signal (ALX1 [4]): 9.33 upbm affinity estimate (log intensity, higher = more binding, comparable within an allelic series) | binding signal (ALX1 [5]): 10 upbm affinity estimate (log intensity, higher = more binding, comparable within an allelic series)

GACTGGAC
binding signal (ALX4 [1]): 7.98 upbm affinity estimate (log intensity, higher = more binding, comparable within an allelic series) | binding signal (ALX4 [2]): 8.14 upbm affinity estimate (log intensity, higher = more binding, comparable within an allelic series) | binding signal (ALX1 [3]): 6.55 upbm affinity estimate (log intensity, higher = more binding, comparable within an allelic series) | binding signal (ALX1 [4]): 6.42 upbm affinity estimate (log intensity, higher = more binding, comparable within an allelic series) | binding signal (ALX1 [5]): 6.44 upbm affinity estimate (log intensity, higher = more binding, comparable within an allelic series)

AGCCGTGC
binding signal (ALX4 [1]): 7.92 upbm affinity estimate (log intensity, higher = more binding, comparable within an allelic series) | binding signal (ALX4 [2]): 8.07 upbm affinity estimate (log intensity, higher = more binding, comparable within an allelic series)

CACAGCTC
binding signal (ALX4 [1]): 7.95 upbm affinity estimate (log intensity, higher = more binding, comparable within an allelic series) | binding signal (ALX4 [2]): 8.26 upbm affinity estimate (log intensity, higher = more binding, comparable within an allelic series) | binding signal (PROP1 [6]): 6.72 upbm affinity estimate (log intensity, higher = more binding, comparable within an allelic series) | binding signal (PROP1 [7]): 6.77 upbm affinity estimate (log intensity, higher = more binding, comparable within an allelic series) | binding signal (PROP1 [8]): 6.99 upbm affinity estimate (log intensity, higher = more binding, comparable within an allelic series)

CAGCGTAA
binding signal (PAX4 [9]): 10.6 upbm affinity estimate (log intensity, higher = more binding, comparable within an allelic series) | binding signal (PAX4 [10]): 10.8 upbm affinity estimate (log intensity, higher = more binding, comparable within an allelic series)

CCGCAGAC
binding signal (ALX4 [1]): 8.08 upbm affinity estimate (log intensity, higher = more binding, comparable within an allelic series) | binding signal (ALX4 [2]): 8.21 upbm affinity estimate (log intensity, higher = more binding, comparable within an allelic series) | binding signal (HOXA2 [11]): 7.17 upbm affinity estimate (log intensity, higher = more binding, comparable within an allelic series) | binding signal (HOXA2 [12]): 10.2 upbm affinity estimate (log intensity, higher = more binding, comparable within an allelic series) | binding signal (HOXA2 [13]): 10.5 upbm affinity estimate (log intensity, higher = more binding, comparable within an allelic series) | binding signal (HOXA2 [14]): 6.96 upbm affinity estimate (log intensity, higher = more binding, comparable within an allelic series)

CTCGATCC
binding signal (ALX4 [1]): 8.2 upbm affinity estimate (log intensity, higher = more binding, comparable within an allelic series) | binding signal (ALX4 [2]): 8.33 upbm affinity estimate (log intensity, higher = more binding, comparable within an allelic series)

AAATTAGT
binding signal (ALX4 [1]): 13.5 upbm affinity estimate (log intensity, higher = more binding, comparable within an allelic series) | binding signal (ALX4 [2]): 12.5 upbm affinity estimate (log intensity, higher = more binding, comparable within an allelic series) | binding signal (ALX1 [3]): 11.4 upbm affinity estimate (log intensity, higher = more binding, comparable within an allelic series) | binding signal (PAX4 [15]): 12 upbm affinity estimate (log intensity, higher = more binding, comparable within an allelic series) | binding signal (ALX1 [4]): 10.9 upbm affinity estimate (log intensity, higher = more binding, comparable within an allelic series) | binding signal (PAX4 [16]): 10.9 upbm affinity estimate (log intensity, higher = more binding, comparable within an allelic series) | binding signal (ALX1 [5]): 12.1 upbm affinity estimate (log intensity, higher = more binding, comparable within an allelic series)
